Test results published in PubChem BioAssay.
The source made the active and inactive calls. Unless noted, how the calls were made is not given here.

Assays:
[1] = HepG2 liver cancer cell viability effects, profiling panel, resazurin fluorescence, 24 h, PK04 Diversity Set (AID 1172); conditions: higher = more signal
[2] = basal S. cerevisiae growth modulation, no modifier, primary screen, OD600, strain BY4716, 24 h, basal condition (AID 1173); conditions: OD600, 24 h, higher = more signal, called active from +8 up or from −8 down
[3] = MM1S myeloma cell viability, profiling panel, resazurin fluorescence, basal, 24 h, PK04 Diversity Set (AID 1174); conditions: higher = more signal, called active from +8 up or from −8 down;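 further: MM1S multiple myeloma cell line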
[4] = target: Dihydroorotate dehydrogenase (quinone), mitochondrial (Plasmodium falciparum (isolate 3D7)) (UniProt Q08210); assay: PfDHODH enzyme inhibitors, primary screen, biochemical, C-terminal His tag, absorbance 600 nm (AID 1175); conditions: DCIP absorbance 600 nm, higher = more signal, called active from +8 up or from −8 down;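 further: recombinant parasite enzyme with a five histidine tag at its C terminus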
Chain of Dihydroorotate dehydrogenase (quinone), mitochondrial (Plasmodium falciparum (isolate 3D7)) (Q08210 whole entry, looked up): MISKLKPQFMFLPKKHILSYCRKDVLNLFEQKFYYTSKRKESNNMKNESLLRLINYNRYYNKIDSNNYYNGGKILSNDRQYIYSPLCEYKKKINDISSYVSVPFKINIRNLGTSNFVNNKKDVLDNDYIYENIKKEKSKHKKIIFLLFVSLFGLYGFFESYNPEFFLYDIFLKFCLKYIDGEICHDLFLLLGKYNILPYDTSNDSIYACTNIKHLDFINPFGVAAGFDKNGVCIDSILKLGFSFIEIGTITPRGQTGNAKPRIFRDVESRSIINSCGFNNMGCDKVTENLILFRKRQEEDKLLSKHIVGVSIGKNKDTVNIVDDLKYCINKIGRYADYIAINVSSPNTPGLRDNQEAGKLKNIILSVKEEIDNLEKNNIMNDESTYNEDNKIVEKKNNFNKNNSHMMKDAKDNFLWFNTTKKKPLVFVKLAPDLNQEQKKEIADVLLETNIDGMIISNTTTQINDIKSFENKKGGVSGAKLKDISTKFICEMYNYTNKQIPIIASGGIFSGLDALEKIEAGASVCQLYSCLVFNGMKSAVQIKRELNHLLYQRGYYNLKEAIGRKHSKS

[5] = P. aeruginosa biofilm formation inhibitors, primary screen, strain PAO1, LB-PBS medium, absorbance 600 nm (AID 1176); conditions: P. aeruginosa PAO1 growth/biofilm, A600, 12 h; higher = more signal
[6] = S. cerevisiae RM11-1a growth modifiers, primary screen, strain RM11-1a, OD600, basal, 24 h (AID 1177); conditions: OD600, 24 h, higher = more signal, called active from +8 up or from −8 down;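 further: cultures grown under basal conditions with no added stressor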
[7] = E. coli acrAB mutant growth effects, primary screen, E. coli filamentation inducers, strain DRC39, OD650, 24 h (AID 1178); conditions: higher = more signal, called active from +8 up or from −8 down;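 further: growth measured as culture turbidity by optical density at 650 nm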
[8] = E. coli acrAB mutant growth effects, primary screen, E. coli filamentation inducers, strain DRC39, OD650, 48 h (AID 1179);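 further: screen aims at cell division blockers that make cells filament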; conditions: E. coli DRC39 delta-acrAB growth, higher = more signal, called active from +8 up or from −8 down
[9] = RPMI8226 myeloma cell viability, profiling panel, resazurin fluorescence, basal, 24 h, PK04 Diversity Set (AID 1180); conditions: higher = more signal;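 further: RPMI8826 multiple myeloma cell line at 5000 cells per well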
[10] = target: E3 ubiquitin-protein ligase XIAP (Homo sapiens) (UniProt P98170); assay: XIAP binders, primary screen, biophysical, small-molecule microarray, fluorescence 635 nm (AID 1181); conditions: small-molecule microarray binding, higher = more signal;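 further: score merges 667 nm emission and signal to noise over triplicate slides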
Chain of E3 ubiquitin-protein ligase XIAP (Homo sapiens) (P98170 whole entry, looked up): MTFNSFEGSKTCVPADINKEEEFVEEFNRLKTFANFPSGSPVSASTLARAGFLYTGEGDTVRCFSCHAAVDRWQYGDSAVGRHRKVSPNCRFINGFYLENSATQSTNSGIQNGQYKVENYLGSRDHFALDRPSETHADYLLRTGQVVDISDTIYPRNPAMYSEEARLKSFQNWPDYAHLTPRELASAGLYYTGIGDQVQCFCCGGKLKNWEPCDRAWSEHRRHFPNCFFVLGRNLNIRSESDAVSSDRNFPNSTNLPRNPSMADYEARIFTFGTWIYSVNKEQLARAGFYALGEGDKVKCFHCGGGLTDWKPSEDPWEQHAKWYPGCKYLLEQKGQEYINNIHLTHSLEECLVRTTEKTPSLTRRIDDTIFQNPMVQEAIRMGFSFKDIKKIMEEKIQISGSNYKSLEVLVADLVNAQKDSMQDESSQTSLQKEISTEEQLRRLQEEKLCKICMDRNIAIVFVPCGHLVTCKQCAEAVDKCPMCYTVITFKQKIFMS

[11] = system: XIP peptide (Xip251-270) binding; assay: small-molecule binders of XIP peptide, primary screen, biochemical, small-molecule microarray, fluorescence 635/667 nm, 0.1 µg/mL protein (AID 1182); conditions: fluorescent protein binding, 635 nm, higher = more signal, called active from +8 up or from −8 down
XIP peptide (Xip251-270) = assay: small-molecule binders of XIP peptide, primary screen, biochemical, small-molecule microarray, fluorescence 635/667 nm, 0.5 µg/mL protein (AID 1183); conditions: small-molecule microarray binding, fluorescence 635 nm; higher = more signal
[12] = Plasmodium falciparum growth inhibition, primary screen, strain 3D7, DAPI fluorescence, 100 nL (AID 1184);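 further: parasites grown inside human red blood cells in medium with human serum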; conditions: P. falciparum 3D7 growth, 3 d, higher = more signal
[13] = target: Homeobox protein Hox-A13 (Mus musculus) (UniProt Q62424); assay: inhibitors of HoxA13-DNA binding, primary screen, biochemical, fluorescence polarization, labeled oligonucleotide (AID 1185); conditions: 15 min, higher = more signal, called active from +8 up or from −8 down
Chain of Homeobox protein Hox-A13 (Mus musculus) (Q62424 whole entry, looked up): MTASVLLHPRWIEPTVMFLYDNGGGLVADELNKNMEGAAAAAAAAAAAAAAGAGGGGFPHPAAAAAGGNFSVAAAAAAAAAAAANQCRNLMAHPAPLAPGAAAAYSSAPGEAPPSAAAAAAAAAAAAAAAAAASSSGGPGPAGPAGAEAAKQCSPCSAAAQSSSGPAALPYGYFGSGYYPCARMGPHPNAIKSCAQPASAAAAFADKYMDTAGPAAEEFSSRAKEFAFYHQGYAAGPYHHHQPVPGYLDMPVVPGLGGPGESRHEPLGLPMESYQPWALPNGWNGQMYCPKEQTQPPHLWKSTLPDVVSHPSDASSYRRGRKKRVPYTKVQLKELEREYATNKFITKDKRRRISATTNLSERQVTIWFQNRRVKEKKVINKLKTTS

[14] = inhibitors of hydroxyurea-induced Chk1 phosphorylation, primary screen, imaging, HeLa, phospho-Chk1 antibody, percent positive cells (AID 1186); conditions: hydroxyurea-induced phospho-Chk1 immunofluorescence imaging, higher = more signal
[15] = inhibitors of hydroxyurea-induced Chk1 phosphorylation, primary screen, imaging, HeLa, phospho-Chk1 nuclear intensity (AID 1187); conditions: hydroxyurea-induced phospho-Chk1 immunofluorescence imaging, higher = more signal

SMILES	z-score [1]	z-score [2]	z-score [3]	composite z-score [4]	z-score [5]	z-score [6]	z-score [7]	z-score [8]	z-score [9]	composite z-score [10]	composite z-score [11]	composite z-score (XIP peptide (Xip251-270))	z-score [12]	z-score [13]	z-score [14]	z-score [15]
CN(C)CCCCCCNC(=O)[C@@H]1C[C@@H]2C(=O)N3CCC[C@H]3C(=O)N2[C@@H]1c1ccc(O)cc1	-0.627	-0.732 (inactive)	-0.235 (inactive)	-1.7 (inactive)	1.82 (inactive)	-2.55 (inactive)	0.966 (inactive)	1.64 (inactive)	-0.198	0.117	2.98 (inactive)	0.929	0.199	0.647 (inactive)	-0.849 (inactive)	-0.147 (inactive)
CO[C@H]1O[C@H](CO)[C@@H](OC(=O)Nc2ccccc2)[C@@H]2OC(=O)[C@@H](Cc3ccc4ccccc4c3)C/C=C/C[C@H](Cc3ccc4ccccc4c3)C(=O)O[C@@H]12	-1.72	-0.456 (inactive)	-0.588 (inactive)	-2.21 (inactive)	0.509 (inactive)	-0.474 (inactive)	1.13 (inactive)	1.09 (inactive)	-1.15	1.54	1.97 (inactive)	0.748	-0.492	-3.03 (inactive)	-0.956 (inactive)	-0.96 (inactive)
C#CCOc1ccc(C[C@@H](C(=O)OC)N(CC#C)[C@@H](/C=C/C2CC2)[C@H](O)Cc2ccccc2)cc1	0.288	1.03 (inactive)	0.232 (inactive)	0.567 (inactive)	-0.271 (inactive)	1.45 (inactive)	-0.741 (inactive)	-0.528 (inactive)	0.318	0.157	-0.365 (inactive)	-0.119	-1.21	-3.88 (inactive)	-0.146 (inactive)	-0.432 (inactive)
C=CCNC(=O)[C@H]1[C@@H]2C(=O)O[C@@H](c3ccccc3)[C@@H](c3ccccc3)N2[C@@H](c2ccc(OCCO)cc2)[C@]12C(=O)Nc1ccc(C#CCC(C(=O)OC)C(=O)OC)cc12	0.47	1.62 (inactive)	-0.447 (inactive)	0.26 (inactive)	2.63 (inactive)	2.22 (inactive)	0.634 (inactive)	-0.115 (inactive)	-2.64	0.0975	1.06 (inactive)	0.635	-2.03	-2.29 (inactive)	0.239 (inactive)	0.514 (inactive)
CCOC(=O)C1=CCC(c2ccc(F)cc2)N(S(=O)(=O)c2ccc(C)cc2)C1 (stereo not given)	-0.175	1.47 (inactive)	-0.866 (inactive)	-0.217 (inactive)	0.766 (inactive)	0.241 (inactive)	-0.614 (inactive)	-0.124 (inactive)	-1.76	0.206	0.428 (inactive)	0.298	0.217	-2.03 (inactive)	0.447 (inactive)	-0.996 (inactive)
CCCCC(O)C1C=CC2C(=O)N(C)C(=O)C2N1N1CCCCC1 (stereo not given)	-1.12	1.96 (inactive)	-1.5 (inactive)	1.23 (inactive)	0.971 (inactive)	1.64 (inactive)	-0.83 (inactive)	-0.412 (inactive)	-1.9	0.547	0.0433 (inactive)	0.941	-0.133	-6.77 (inactive)	0.492 (inactive)	0.154 (inactive)
CC(=O)n1cc(C(O)C2C=CC3C(=O)NC(=O)C3N2Nc2ccccn2)c2ccccc21 (stereo not given)	-1.3	0.627 (inactive)	-1.67 (inactive)	0.496 (inactive)	1.33 (inactive)	0.605 (inactive)	-0.641 (inactive)	-0.109 (inactive)	-1.31	0.07	-0.251 (inactive)	0.785	0.249	-2.99 (inactive)	0.5 (inactive)	-0.392 (inactive)
COC(=O)[C@@]1(CCC(=O)OC(C)(C)C)N=C(c2ccc(OCCCO)cc2)O[C@H]1c1ccccc1	-0.291	-0.814 (inactive)	-1.34 (inactive)	1.27 (inactive)	0.618 (inactive)	1.47 (inactive)	-3.29 (inactive)	-0.735 (inactive)	-0.808	-0.0095	0.485 (inactive)	0.732	-2.43	-4.58 (inactive)	-0.17 (inactive)	0.284 (inactive)
CCCCCCc1nc(-c2ccc(-c3ccc(Cl)c(Cl)c3)o2)cc2c1[Si](C(C)C)(C(C)C)O[C@H]2c1ccccc1	1.32	-0.911 (inactive)	0.551 (inactive)	-0.206 (inactive)	-0.771 (inactive)	-0.361 (inactive)	0.708 (inactive)	0.447 (inactive)	0.0719	-0.0641	2.93 (inactive)	0.393	-1.3	-1.4 (inactive)	-0.682 (inactive)	-0.449 (inactive)
CC=CC(O)C1C=CC2C(=O)N(C)C(=O)C2N1N(c1ccccc1)c1ccccc1 (stereo not given)	0.0376	0.554 (inactive)	-0.505 (inactive)	1.13 (inactive)	-0.531 (inactive)	0.823 (inactive)	-1.15 (inactive)	-0.321 (inactive)	-0.905	0.0116	0.212 (inactive)	0.414	0.0212	-0.125 (inactive)	0.341 (inactive)	0.365 (inactive)
